Here are results for eight compounds from PubChem BioAssay (NCI).

Among the test systems are DU-145 prostate; K-562 leukemia; MALME-3M melanoma; MDA-MB-231 breast; RXF 393 renal; SF-268 CNS; SF-295 CNS; UACC-257 melanoma; M14 melanoma; HCT-15 colon; HT29 colon; SNB-75 CNS; SNB-19 CNS; U251 CNS; PC-3 prostate; SK-MEL-5 melanoma; UACC-62 melanoma; LOX IMVI melanoma; SK-MEL-28 melanoma.
What all share (assay): NCI-60 one-dose screen, 48 h (100 = growth as untreated, 0 = no growth, -100 = all killed)
What all share (settings): 10 µM unless noted

This is part of a sample that, as a whole, favours compounds with a hit. Of some 83,000 tested, about 20% had one in any assay.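 Interpretation: 100, growth as untreated; towards 0, rising growth inhibition; 0, no net growth; 0 to -100, cell death. Compounds scoring below 10 were considered active.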 Values without a mark were called inactive. The source made the active and inactive calls.

Turning to `CCCCCCCCCCCCCC(=O)C(C)N` (configuration not stated), the growth was 7.93% (active) in the experiment with DU-145 prostate; -44.3% (active) in the experiment on K-562 leukemia; 77.8% with MALME-3M melanoma; -54.1% (active) in the experiment with MDA-MB-231 breast; 28% in the experiment on RXF 393 renal; 37.7% in the experiment on SF-268 CNS. Moreover, the growth was 56.3% with SF-295 CNS; 91.6% in the experiment with UACC-257 melanoma; 63.7% with M14 melanoma; 3.51% (active) with HCT-15 colon; 13.8% with HT29 colon; 34.1% in the experiment with SNB-75 CNS. Also, the growth in the experiment on SNB-19 CNS is 77.5%; in the experiment on U251 CNS, 18.2%; in the experiment with PC-3 prostate, 3.08% (active); in the experiment with SK-MEL-5 melanoma, 90.3%; in the experiment with UACC-62 melanoma, -71.1% (active); in the experiment with LOX IMVI melanoma, -79.6% (active). In the experiment with SK-MEL-28 melanoma, the growth was 73.9%.

On to `COc1ccc2nc3cc(Cl)ccc3c(N3CCN(c4ccnc(N5CCN(C)CC5)n4)CC3)c2c1`, for which the growth with DU-145 prostate was 3.84% (active); in the experiment on K-562 leukemia, -36.1% (active); with MALME-3M melanoma it was 83.8%; in the experiment with MDA-MB-231 breast, 28.3%; in the experiment with RXF 393 renal, 10.5%; with SF-268 CNS it was 52.8%. Moreover, the growth in the experiment on SF-295 CNS is 93.9%; in the experiment with UACC-257 melanoma, 90.7%; in the experiment with M14 melanoma it was 58.5%; in the experiment with HCT-15 colon, -23.2% (active); with HT29 colon it was -69.4% (active); with SNB-75 CNS, 90.6%. The growth was 94.5% in the experiment with SNB-19 CNS; 46.1% with U251 CNS; 63.4% in the experiment with PC-3 prostate; 84.7% in the experiment with SK-MEL-5 melanoma; 94.1% with UACC-62 melanoma; -62.5% (active) in the experiment on LOX IMVI melanoma. In addition, the growth with SK-MEL-28 melanoma was 28.7%.

For the compound `CN(C)CCCC(=O)Nc1ccc(Cn2nnc3c2C(=O)c2nnn(Cc4ccc(NC(=O)CCCN(C)C)cc4)c2C3=O)cc1`, the growth was 86% in the experiment on DU-145 prostate; 70.1% in the experiment with K-562 leukemia; -33.4% (active) in the experiment with MALME-3M melanoma; 3.74% (active) with MDA-MB-231 breast; 90.8% in the experiment with RXF 393 renal; 80.6% in the experiment on SF-268 CNS. Further, the growth was 77.8% in the experiment with SF-295 CNS; 47.9% in the experiment on UACC-257 melanoma; 85.8% in the experiment on M14 melanoma; 94.5% in the experiment with HCT-15 colon; 10.5% in the experiment on HT29 colon; -94.9% (active) with SNB-75 CNS. The growth in the experiment with SNB-19 CNS is 82.7%; in the experiment on U251 CNS, 90.2%; with PC-3 prostate it was 88.1%; with SK-MEL-5 melanoma, 50.3%; in the experiment on UACC-62 melanoma, 75.7%; in the experiment with LOX IMVI melanoma, 6.92% (active). Also, in the experiment on SK-MEL-28 melanoma, the growth was 56.5%.

`COc1cc(OC)c(/C=C/S(=O)(=O)Cc2cnc(OC)c(N)c2)c(OC)c1`: the growth in the experiment on DU-145 prostate was 1.99% (active); with K-562 leukemia, 9.4% (active); in the experiment with MALME-3M melanoma, 67.3%; with MDA-MB-231 breast, 11.9%; in the experiment on RXF 393 renal it was 45.5%; in the experiment with SF-268 CNS it was 38%. Moreover, the growth in the experiment with SF-295 CNS was 2.57% (active); in the experiment on UACC-257 melanoma it was 62.4%; with M14 melanoma, 10.1%; in the experiment with HCT-15 colon, 9.83% (active); in the experiment on HT29 colon, 0.841% (active); in the experiment on SNB-75 CNS, 42.1%. Besides, the growth is 31.3% in the experiment on SNB-19 CNS; 10.5% with U251 CNS; 27.8% with PC-3 prostate; -24.8% (active) with SK-MEL-5 melanoma; 40.1% with UACC-62 melanoma; 8.96% (active) with LOX IMVI melanoma. In addition, the growth in the experiment on SK-MEL-28 melanoma is 56.2%.

With `O=C1CC(c2nc3ccccc3s2)CN1C1CCCCC1` (configuration not stated), the growth in the experiment on DU-145 prostate is 104%; in the experiment on K-562 leukemia it was 96.7%; in the experiment with MALME-3M melanoma, 90.8%; with MDA-MB-231 breast it was 86.8%; in the experiment with RXF 393 renal, 107%; in the experiment with SF-268 CNS it was 99.1%. Moreover, the growth is 92.9% in the experiment with SF-295 CNS; 98.6% in the experiment with UACC-257 melanoma; 99.1% with M14 melanoma; 99.7% in the experiment with HCT-15 colon; 95.4% with HT29 colon; 83.7% with SNB-75 CNS. The growth with SNB-19 CNS is 105%; in the experiment with U251 CNS it was 94.5%; with PC-3 prostate it was 90.1%; in the experiment on SK-MEL-5 melanoma, 96.3%; in the experiment on UACC-62 melanoma, 93.9%; in the experiment with LOX IMVI melanoma, 93%. Also, in the experiment with SK-MEL-28 melanoma, the growth is 101%.

For the compound `Cn1cc(-c2csc(-c3cn(C)c4ncccc34)n2)c2ccccc21`, the growth was 28% in the experiment with DU-145 prostate; 14.8% in the experiment with K-562 leukemia; 48.3% in the experiment with MALME-3M melanoma; 52.2% in the experiment on MDA-MB-231 breast; 19.9% in the experiment with RXF 393 renal; 50.6% in the experiment with SF-268 CNS. Further, the growth with SF-295 CNS is 9.79% (active); in the experiment on UACC-257 melanoma it was 61.1%; with M14 melanoma, 12.2%; in the experiment with HCT-15 colon, 26.5%; with HT29 colon, 6.11% (active); in the experiment on SNB-75 CNS, -4.48% (active). The growth in the experiment with SNB-19 CNS is 42.4%; with U251 CNS, 25.1%; in the experiment with PC-3 prostate it was 35.7%; in the experiment on SK-MEL-5 melanoma it was 32.6%; in the experiment with UACC-62 melanoma, 47%; in the experiment on LOX IMVI melanoma, 36.8%. Also, the growth in the experiment with SK-MEL-28 melanoma was 61.4%.

As to `Cn1cc(-c2nc(-c3c[nH]c4ccccc34)cs2)c2cccnc21`, the growth is 31.6% with DU-145 prostate; 18% with K-562 leukemia; 54.7% with MALME-3M melanoma; 30.6% in the experiment on MDA-MB-231 breast; 27.9% in the experiment on RXF 393 renal; 52.4% in the experiment on SF-268 CNS. Further, the growth was 11.5% with SF-295 CNS; 61.5% with UACC-257 melanoma; 19.6% in the experiment on M14 melanoma; 30% in the experiment on HCT-15 colon; 7.8% (active) in the experiment with HT29 colon; -6.18% (active) in the experiment with SNB-75 CNS. Moreover, the growth with SNB-19 CNS is 51.6%; with U251 CNS, 26.6%; in the experiment with PC-3 prostate it was 32.5%; in the experiment on SK-MEL-5 melanoma it was 21.6%; in the experiment on UACC-62 melanoma, 51.4%; in the experiment with LOX IMVI melanoma it was 39.4%. Further, the growth in the experiment with SK-MEL-28 melanoma was 52.4%.

As for `CCN(C(=O)CN1CCN(c2cc3c(cc2F)c(=O)c(C(=O)O)cn3CC)CC1)c1nc(-c2ccccc2)cs1`, the growth is 23.3% with DU-145 prostate; 12.3% in the experiment on K-562 leukemia; -5.46% (active) in the experiment with MALME-3M melanoma; 6.19% (active) in the experiment on MDA-MB-231 breast; 4.13% (active) in the experiment on RXF 393 renal; 22.7% with SF-268 CNS. The growth in the experiment with SF-295 CNS was -17.5% (active); in the experiment with UACC-257 melanoma it was -9.83% (active); with M14 melanoma it was 18.3%; in the experiment on HCT-15 colon, 12.3%; in the experiment with HT29 colon, 0.981% (active); with SNB-75 CNS it was -5.25% (active). The growth with SNB-19 CNS is 6.46% (active); with U251 CNS, 6.31% (active); with PC-3 prostate, 2.39% (active); in the experiment with SK-MEL-5 melanoma it was -55.6% (active); with UACC-62 melanoma, -5% (active); with LOX IMVI melanoma, -35% (active). Also, in the experiment on SK-MEL-28 melanoma, the growth was 41.9%.
